Results filed as inconclusive are left out. The source made the active and inactive calls. Calls follow the shape of the dose curve; as a rule, active = well fitted cell-killing curve with a large enough effect; inconclusive = small, poorly fitted or top-dose-only effect, or effect the other way; inactive = flat fitted curve, though single readings scatter. Where a SMILES comes first, the peptide text is derived from it. The star is where a group is joined. PhAc = O=C(Cc1ccccc1)*
Experiments:
Assay in all cases: Primary qHTS to identify gynecologic anti-cancer compounds using libraries of approved drugs and bioactive compounds (AID 1345084); also: nearly all actives have a fitted effect of over 55% in size
Settings in all cases: Gynecologic cancer cell panel viability, ATPlite luminescence, 48 h; series mostly up to 57.5 µM
OV90 = tested on: OV90
Summary of the method: (§1)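 48 h compound exposure at 37 C, 5% CO2; five-point qHTS. ATPlite luminescence readout of cell ATP.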

PA-1 = tested on: PA-1
Summary of the method: as §1

SKOV3 = tested on: SKOV3
Summary of the method: as §1

Tov-21-G = tested on: Tov-21-G
Summary of the method: as §1

Tov112D = tested on: Tov112D
Summary of the method: as §1
% is scaled to controls: 0 for no effect and ±100 for the full control effect.

C=C1CC[C@H]2[C@@](C)(CCC(O)[C@@]2(C)CO)[C@@H]1/C=C/C(=C\C(=O)O)C(=O)O (stereo not given in full)
inactive: Potency (OV90) | Potency (PA-1) | Potency (SKOV3) | Potency (Tov-21-G) | Potency (Tov112D)

CC(=O)OC/C(=C/C(=O)O)CC[C@@H]1C(CO)=CC[C@@H]2C(C)(C)CCC[C@@]12C
inactive: Potency (OV90) | Potency (PA-1) | Potency (SKOV3) | Potency (Tov-21-G) | Potency (Tov112D)

COc1ccc(N2CCN(CCCNC(=O)Cn3c(=O)c4cccn4c4c(C)ccnc43)CC2)cc1
inactive: Potency (OV90) | Potency (PA-1) | Potency (SKOV3) | Potency (Tov-21-G) | Potency (Tov112D)

O=C(O)c1ccc(NC(=O)[C@H](CC2CCCC2)n2cnc(C(F)(F)F)c2)nc1
inactive: Potency (OV90) | Potency (PA-1) | Potency (SKOV3) | Potency (Tov-21-G) | Potency (Tov112D)

CC1CC(=O)C2=C(O1)OC1(C)CCC3C(C)(C)C4OC4C(=O)C3(C)C1C2 (stereo not given)
inactive: Potency (OV90) | Potency (PA-1) | Potency (SKOV3) | Potency (Tov-21-G) | Potency (Tov112D)

CCC(C)/C=C(C)/C=C/C1=CC2=C(Cl)C(=O)C(C)(OC(C)=O)C(=O)C2=CN1CCCCC(N)C(=O)O (stereo not given)
inactive: Potency (OV90) | Potency (PA-1) | Potency (SKOV3) | Potency (Tov-21-G) | Potency (Tov112D)

CC(C)=CCC[C@@](C)(O)[C@H]1CC[C@]2(C)[C@@H]1[C@H](O)CC1[C@@]3(C)CC[C@H](O[C@@H]4O[C@H](CO)[C@@H](O)[C@H](O)[C@H]4O[C@@H]4O[C@H](CO)[C@@H](O)[C@H](O)[C@H]4O)C(C)(C)[C@@H]3CC[C@]12C (stereo not given in full)
inactive: Potency (OV90) | Potency (PA-1) | Potency (SKOV3) | Potency (Tov-21-G) | Potency (Tov112D)

CC1OC(OC2C(OC(=O)[C@]34CCC(C)(C)C[C@H]3C3=CCC5[C@@]6(C)CC[C@H](OC7OC(C(=O)O)C(O)C(O)C7O)C(C)(C)C6CC[C@@]5(C)[C@]3(C)CC4O)OC(CO)C2O)C(O)C(O)C1OC1OCC(O)C(O)C1O (stereo not given in full)
inactive: activity change, negative = cytotoxicity (OV90) -5.89% [at 11.6 µM] | activity change, negative = cytotoxicity (PA-1) 30.3% [at 11.6 µM] | activity change, negative = cytotoxicity (SKOV3) -0.208% [at 11.6 µM] | activity change, negative = cytotoxicity (Tov-21-G) 5.56% [at 11.6 µM] | activity change, negative = cytotoxicity (Tov112D) -3.39% [at 11.6 µM]

CC1CCC2(C(=O)O)CCC3(C)C(=CCC4C5(C)CCC(O)C(C)(C(=O)O)C5CCC43C)C2C1(C)O (stereo not given)
inactive: Potency (OV90) | Potency (PA-1) | Potency (SKOV3) | Potency (Tov-21-G) | Potency (Tov112D)

CC(C)(O)C1CCC2(C)CCCC(C)(O)C2C1 (stereo not given)
inactive: Potency (OV90) | Potency (PA-1) | Potency (SKOV3) | Potency (Tov-21-G) | Potency (Tov112D)

CC1(C)C(=O)CCC2(C)C1C(O)C=C1COC(=O)C12O (stereo not given)
inactive: Potency (OV90) | Potency (PA-1) | Potency (SKOV3) | Potency (Tov-21-G) | Potency (Tov112D)

CC(NC(=O)CC(=O)O)C(=O)Nc1ccccc1C(N)=O (stereo not given)
inactive: Potency (OV90) | Potency (PA-1) | Potency (SKOV3) | Potency (Tov-21-G) | Potency (Tov112D)

C=CC(C)(O)CC/C=C(\C)COC1O[C@H](CO)[C@@H](O)[C@H](O)[C@H]1O (stereo not given in full)
inactive: Potency (OV90) | Potency (PA-1) | Potency (SKOV3) | Potency (Tov-21-G) | Potency (Tov112D)

O=C(N[C@@H]1CC[C@@H](c2cccc(F)c2F)CN(CC(F)(F)F)C1=O)N1CCC(n2c(=O)[nH]c3ncccc32)CC1
inactive: Potency (OV90) | Potency (PA-1) | Potency (SKOV3) | Potency (Tov-21-G) | Potency (Tov112D)

COC(=O)C1=CO[C@@H](O[C@@H]2O[C@H](CO)[C@@H](O)[C@H](O)[C@H]2O)C2C1CC(O)C2C (stereo not given in full)
inactive: Potency (OV90) | Potency (PA-1) | Potency (SKOV3) | Potency (Tov-21-G) | Potency (Tov112D)

COC(=O)C1=CO[C@@H](O[C@@H]2O[C@H](CO)[C@@H](O)[C@H](O)[C@H]2O)[C@@H]2C(CO)=CC[C@H]12
inactive: Potency (OV90) | Potency (PA-1) | Potency (SKOV3) | Potency (Tov-21-G) | Potency (Tov112D)

CC(C)(O)c1ccc2c(c1)C(=O)C[C@H]1[C@](C)(C(=O)O)CCC[C@]21C
inactive: Potency (OV90) | Potency (PA-1) | Potency (SKOV3) | Potency (Tov-21-G) | Potency (Tov112D)

C[C@@H]1C[C@@H](O)[C@@]23CO[C@]2(CO)CCC[C@@H]3[C@@]12C[C@@H](c1ccoc1)OC2=O
inactive: Potency (OV90) | Potency (PA-1) | Potency (SKOV3) | Potency (Tov-21-G) | Potency (Tov112D)

Nc1ncnc2c1ncn2[C@H]1O[C@@H](C(=O)N2CCN(CC(=O)Nc3cccc4c3CNC4=O)CC2)[C@H](O)[C@@H]1O
inactive: Potency (OV90) | Potency (PA-1) | Potency (SKOV3) | Potency (Tov-21-G) | Potency (Tov112D)

CC[C@H]1OC(=O)[C@H](C)[C@@H](O[C@H]2C[C@@](C)(OC)[C@@H](O)[C@H](C)O2)C(C)[C@@H](O[C@@H]2O[C@H](C)C[C@H](N(C)C)[C@H]2O)[C@](C)(O)C[C@@H](C)CN(C)[C@H](C)[C@@H](O)[C@]1(C)O (stereo not given in full)
inactive: Potency (OV90) | Potency (PA-1) | Potency (SKOV3) | Potency (Tov-21-G) | Potency (Tov112D)

CCOC(=O)CNC(=O)[C@@H]1CCCN1C(=O)Cc1ccccc1 (PhAc-Pro-Gly-OEt)
inactive: Potency (OV90) | Potency (PA-1) | Potency (SKOV3) | Potency (Tov-21-G) | Potency (Tov112D)

Reference: PubChem BioAssay (NCATS)
